# Assay results: ChEMBL document CHEMBL1961873, “Compounds: GSK PKIS; Assays: Nanosyn kinase panel” (2012)
# Molecular target: Macrophage-stimulating protein receptor (Homo sapiens) (UniProt Q04912)
# Details: at 0.1 µM
# Sequence of Macrophage-stimulating protein receptor (Homo sapiens) (Q04912 25-304 limits assumed): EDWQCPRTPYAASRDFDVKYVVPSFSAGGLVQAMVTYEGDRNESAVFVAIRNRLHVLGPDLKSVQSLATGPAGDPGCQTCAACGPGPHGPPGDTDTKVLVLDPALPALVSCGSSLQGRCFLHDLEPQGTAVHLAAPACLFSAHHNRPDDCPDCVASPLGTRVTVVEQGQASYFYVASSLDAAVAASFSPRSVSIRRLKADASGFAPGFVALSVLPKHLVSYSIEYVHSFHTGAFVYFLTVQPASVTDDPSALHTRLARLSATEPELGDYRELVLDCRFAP
# Sequence of Macrophage-stimulating protein receptor (Homo sapiens) (Q04912 310-1400 limits assumed): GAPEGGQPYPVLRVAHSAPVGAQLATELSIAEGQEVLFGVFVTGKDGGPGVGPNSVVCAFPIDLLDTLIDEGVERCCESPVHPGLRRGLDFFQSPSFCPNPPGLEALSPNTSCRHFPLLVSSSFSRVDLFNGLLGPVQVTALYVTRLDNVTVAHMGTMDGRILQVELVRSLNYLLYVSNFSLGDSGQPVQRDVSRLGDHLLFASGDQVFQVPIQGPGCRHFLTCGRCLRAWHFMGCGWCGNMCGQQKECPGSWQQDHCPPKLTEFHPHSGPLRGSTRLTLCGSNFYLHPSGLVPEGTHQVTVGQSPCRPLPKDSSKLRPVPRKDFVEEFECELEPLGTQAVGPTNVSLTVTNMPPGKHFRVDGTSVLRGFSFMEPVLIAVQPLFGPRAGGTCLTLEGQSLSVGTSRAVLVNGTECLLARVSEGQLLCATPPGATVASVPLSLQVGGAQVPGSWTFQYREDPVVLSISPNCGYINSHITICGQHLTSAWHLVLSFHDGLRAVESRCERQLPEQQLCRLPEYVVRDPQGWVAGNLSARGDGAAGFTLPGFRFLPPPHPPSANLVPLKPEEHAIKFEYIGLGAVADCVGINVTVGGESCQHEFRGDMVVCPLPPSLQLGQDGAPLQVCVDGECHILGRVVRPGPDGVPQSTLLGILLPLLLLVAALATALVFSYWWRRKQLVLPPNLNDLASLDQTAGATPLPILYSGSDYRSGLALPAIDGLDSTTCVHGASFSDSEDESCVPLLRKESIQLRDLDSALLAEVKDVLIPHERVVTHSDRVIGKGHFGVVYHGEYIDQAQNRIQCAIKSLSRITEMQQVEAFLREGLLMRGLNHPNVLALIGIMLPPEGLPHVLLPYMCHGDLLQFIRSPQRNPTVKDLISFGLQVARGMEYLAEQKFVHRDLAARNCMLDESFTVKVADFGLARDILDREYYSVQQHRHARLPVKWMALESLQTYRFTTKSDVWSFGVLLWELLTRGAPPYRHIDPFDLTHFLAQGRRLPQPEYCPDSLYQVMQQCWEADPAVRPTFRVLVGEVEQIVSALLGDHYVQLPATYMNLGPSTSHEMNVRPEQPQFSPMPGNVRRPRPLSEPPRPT
row,Structure (SMILES),inhibition [%]
1,Cc1cc(O)cc(C)c1/C=C/c1cncc(-c2nn[nH]n2)c1,3.43
2,Nc1nc(-c2ccc3c(c2)C(=Cc2cc(Br)c(O)c(Br)c2)C(=O)N3)cs1,-0.43
3,COc1cccc(-n2ncc3c(N/N=C/c4cccc(F)c4)ncnc32)c1,7.02
4,COC(=O)Nc1nc2cc(Oc3ccc(NC(=O)Nc4cccc(C(=O)O)c4)cc3)ccc2[nH]1,0.89
5,Cc1nn(C)c2cc(N(C)c3ccnc(Nc4cccc(S(N)(=O)=O)c4)n3)ccc12,5.47
6,COc1cc2ncn(-c3cc(OCc4ccccc4Cl)c(C(N)=O)s3)c2cc1OC,0.23
7,CC(=O)Nc1cccc(C#Cc2cncnc2Nc2ccc(OCc3cccc(F)c3)c(Cl)c2)n1,0.21
8,COc1ccc(COc2ccc(Cc3cnc(N)nc3N)cc2OC)cc1,1.99
9,Nc1nc(-c2ccccn2)c(-c2ccc3ncccc3n2)s1,3.66
10,CC1=C(C(=O)Nc2ccc3[nH]ncc3c2)C(c2ccc3ccccc3c2)CC(=O)N1 (centres undefined),34
11,Cn1cc(C=C2C(=O)Nc3cccnc32)c2ccccc21,3.7
12,COc1ccc(-c2coc3ncnc(N)c23)cc1,8.95
13,CS(=O)(=O)CCNCc1nc(-c2ccc3ncnc(Nc4ccc(F)c(Cl)c4)c3c2)cs1,1.17
14,O=C1Nc2ccc(C(=O)c3ccco3)cc2C1=Cc1cc(Cl)c(O)c(Cl)c1,14.5
15,COc1cc2ncn(-c3cc(O[C@H](C)c4ccccc4Cl)c(C(N)=O)s3)c2cc1OC,14.8
16,CS(=O)(=O)CCN(CC#N)Cc1ccc(-c2ccc3ncnc(Nc4ccc(OCc5cccc(F)c5)c(Cl)c4)c3c2)o1,0.07
17,CC(C)=Cc1cccc2c1/C(=N/Nc1ccc(S(N)(=O)=O)cc1)C(=O)N2,2.03
18,CCn1c(-c2nonc2N)nc2c(C#CC(C)(C)O)nc(OC[C@@H](N)c3ccccc3)cc21,11.5

# Molecular target: Macrophage-stimulating protein receptor (Homo sapiens) (UniProt Q04912)
# Details: at 1 µM
row,Structure (SMILES),inhibition [%]
1,Nc1ncnc2occ(-c3ccc(NC(=O)Nc4cc(C(F)(F)F)cc(C(F)(F)F)c4)cc3)c12,7.91
2,CCn1c(-c2nonc2N)nc2c(N3CCCC3)nccc21,0.95
3,CCn1c(-c2nonc2N)nc2cnc(Oc3cccc(NC(=O)c4ccc(OCCN5CCOCC5)cc4)c3)cc21,5
4,COc1ccccc1Nc1ncc(-c2ccccc2)o1,1.59
5,Cc1cccc(-c2n[nH]cc2-c2ccc3ncccc3n2)n1,1.79
6,CC1=C(C(=O)Nc2ccc3[nH]ncc3c2)C(c2ccc(F)cc2)NC(=O)N1 (centres undefined),21.4
7,CCCN1CCC=C(c2ccc(Nc3nc(Nc4ccccc4C(N)=O)c4cc[nH]c4n3)c(C)c2)C1,11.6
8,CS(=O)(=O)Nc1ccc(N/C=C2\C(=O)Nc3ccccc32)cc1,6.3
9,CCN1CCC(CC(=O)Nc2n[nH]c3nc(-c4cccs4)c(Br)cc23)CC1,6.29
10,CS(=O)(=O)CCNCc1ccc(-c2ccc3ncnc(Nc4ccc(OCc5cccc(F)c5)c(C(F)(F)F)c4)c3c2)o1,5
11,COc1ccc(-c2nn3ncccc3c2-c2ccnc(Nc3ccc(Cl)c(C(F)(F)F)c3)n2)cc1,2.44
12,c1cnn2ncc(-c3ccnc(Nc4ccc5c(c4)OCCO5)n3)c2c1,16.8
13,CCn1c(-c2nonc2N)nc2cncc(C(=O)N3CC[C@H](N)C3)c21,6.19
14,NCc1ccc(-c2nc(-c3ccc(Cl)c(O)c3)c(-c3ccncc3)[nH]2)cc1,2.55
15,COc1cc2ncn(-c3cc(OCc4ccccc4C(F)(F)F)c(C(N)=O)s3)c2cc1OC,8.36
16,COc1ccc(-c2ccncc2)cc1C(N)=O,1.15
17,Cc1cc(O)cc(C)c1/C=C/c1cncc(-c2nn[nH]n2)c1,8.76
18,Nc1nc(-c2ccc3c(c2)C(=Cc2cc(Br)c(O)c(Br)c2)C(=O)N3)cs1,2.87
19,COc1cccc(-n2ncc3c(N/N=C/c4cccc(F)c4)ncnc32)c1,24.4
20,COC(=O)Nc1nc2cc(Oc3ccc(NC(=O)Nc4cccc(C(=O)O)c4)cc3)ccc2[nH]1,5.64
21,Cc1nn(C)c2cc(N(C)c3ccnc(Nc4cccc(S(N)(=O)=O)c4)n3)ccc12,22.4
22,COc1cc2ncn(-c3cc(OCc4ccccc4Cl)c(C(N)=O)s3)c2cc1OC,13.3
23,CC(=O)Nc1cccc(C#Cc2cncnc2Nc2ccc(OCc3cccc(F)c3)c(Cl)c2)n1,0.21
24,COc1ccc(COc2ccc(Cc3cnc(N)nc3N)cc2OC)cc1,5.55
25,Nc1nc(-c2ccccn2)c(-c2ccc3ncccc3n2)s1,6.53
26,CC1=C(C(=O)Nc2ccc3[nH]ncc3c2)C(c2ccc3ccccc3c2)CC(=O)N1 (centres undefined),67.5
